# High-throughput results (PubChem)
# A selection: hits, their analogues and other compounds. The true share with any hit is near 2.2%.
# HTR2A ag – mouse Htr2a agonists via beta-arrestin recruitment, primary screen, cell-based, luminescence; 5-hydroxytryptamine receptor 2A (Mus musculus), P35363; CHO-K1 mHTR2A beta-arrestin complementation; percent of 30 µM serotonin response; activation, % at 7.6 µM; hit rate 0.66% among 360,000; AID 624169, 2012;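 active = activation above a run cutoff, the mean activation of all tested compounds plus 3 SD, cut at about 14% in these data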
# JMJD2C inh – inhibitors of GASC-1 histone demethylase, primary screen, biochemical, fluorescence, DELFIA europium | Lysine-specific demethylase 4C (Homo sapiens), Q9H3R0 | GST-JMJD2C(1-420) H3K9me3 demethylation | inhibition, % at 2.35 µM | hit rate 0.069% among 330,000 | AID 2099, 2009;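 active = more than half of a compound's replicate wells show inhibition beyond 50%, single wells judged on their own value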;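 also: signal counts dimethyl H3K9 product captured on neutravidin plate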
# Target sequence (Q9H3R0 1-420 limits assumed): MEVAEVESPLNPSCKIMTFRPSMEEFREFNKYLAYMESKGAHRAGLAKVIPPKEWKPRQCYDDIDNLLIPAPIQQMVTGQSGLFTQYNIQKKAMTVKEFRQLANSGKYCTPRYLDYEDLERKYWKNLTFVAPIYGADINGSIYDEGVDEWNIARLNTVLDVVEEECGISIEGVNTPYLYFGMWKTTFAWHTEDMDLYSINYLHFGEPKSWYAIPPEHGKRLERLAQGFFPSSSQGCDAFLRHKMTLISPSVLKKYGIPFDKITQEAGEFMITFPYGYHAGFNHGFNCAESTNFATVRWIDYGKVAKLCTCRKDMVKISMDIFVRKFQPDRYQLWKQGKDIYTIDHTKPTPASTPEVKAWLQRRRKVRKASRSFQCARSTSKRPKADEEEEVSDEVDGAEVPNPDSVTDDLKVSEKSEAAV
# Exocytosis inh – LAMP-1 surface exposure blockers, TALL-104 cells – cell-based, flow cytometry, MLPCN library, primary screen; TALL-104 LAMP-1 surface exposure; cells stimulated with thapsigargin and PMA; inhibition, % at 10 µM; hit rate 0.66% among 360,000; AID 651702, 2012;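 active = inhibition above about 55%, limit read from the data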
# VLA-4 inh – inhibition in human VLA-4 binding assay, primary screen, VLA-4 allosteric modulator project, MLPCN library, flow cytometry, VLA-4 expressing cells. ligand binding flow cytometry. inhibition, % (about 7 µM as worked out from the volumes in the protocol). hit rate 0.2% among 330,000; in the data active = inhibition above about 50%
# MEX-5 binding – MEX-5 zinc finger RNA-binding disruptors – biochemical, C. elegans, fluorescence polarization, MLPCN library, primary screen; activity score (negative = inhibition of binding), % at 10 µM; MEX-5/FITC-TCR2 RNA binding; active compounds read low; Zinc finger protein mex-5 (Caenorhabditis elegans), Q9XUB2; hit rate 0.38% among 300,000;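 active = inhibition past about -25% in most replicates, and total fluorescence under double the plate's negative control median, limit read from the data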
# V-ATPase pHluor – regulators of yeast V-ATPase proton pumping, primary screen, pHLuorin cytosolic pH fluorescence; S. cerevisiae; response, % at 10 µM; hit rate 0.37% among 350,000; in the data active = response mostly above about 7.3%, no sharp cut-off; inactive = mostly below about 5.4%; also: actives read high
# Hits are given with their value; . = inactive; ? = inconclusive; / = no result shown.
SMILES,HTR2A ag,JMJD2C inh,Exocytosis inh,VLA-4 inh,MEX-5 binding,V-ATPase pHluor
Cc1ccc(NC(=O)Nc2cccs2)cc1,.,.,.,.,.,23.3
CCn1c(SCC(=O)N2CCCc3ccccc32)nc2c(c1=O)SC(C)C2 (centres undefined),.,/,.,.,/,15.9
COc1cccc(CNC(=O)COC(=O)c2ccc(-c3ccc(O)cc3)cc2)c1,.,/,.,/,/,.
CCOc1ccc(Cl)cc1S(=O)(=O)N1CCC(C(=O)NCc2cccnc2)CC1,.,.,.,.,.,.
CC(Oc1c(Cl)cccc1Cl)C1=NCCN1 (centres undefined),/,.,/,.,.,/
COc1ccc(C(=O)O/N=C(\C)c2cnccn2)cc1,.,57.0,.,.,.,.
N#C/C(=C(/O)c1cc2ccccc2o1)c1nc2ccccc2s1,.,.,?,.,-33,.
O=C(C[n+]1ccccc1)N/N=C/c1cc(Br)ccc1O,.,.,.,.,.,.
CCN1C(=O)/C(=C/c2c(C)nn(C)c2C)SC1=S,.,.,.,.,-30,.
O=C(COC(=O)CSc1ccc([N+](=O)[O-])cc1)NCCCc1ccccc1,.,.,.,.,.,.
CCN(CC)CCOC(=O)c1ccc(NC(=O)c2cn(-c3ccccc3)nc2-c2cccs2)cc1,.,/,90.2,/,/,.
CC1CCc2nn(CC(=O)NCCN3CCCCC3C)cc2C1 (centres undefined),.,.,.,.,-35,.
CC1O[C@@H]2O[C@](O[C@H](C)CC[C@@H](C)O)(c3ccccc3)O[C@@H]2C[C@H]1O (some centres undefined),.,.,.,.,.,.
COC(=O)[C@H](CCSC)NC(=O)NC1CCN(Cc2ccccc2)CC1,.,.,.,.,-35.5,.
COC(=O)C1=C(C)N=C2SC(C#N)=C(N)N2C1c1cccc(OC)c1 (centres undefined),.,.,.,.,-28.1,.
O=C1SC(SCc2ccccc2)=N/C1=C\c1ccc(C(=O)O)cc1,.,.,.,.,-58,.
Cc1cc(Cl)ccc1NC(=O)C1CCN(S(C)(=O)=O)CC1,.,.,.,.,.,.
c1ccc(-c2cn3nc(-c4ccccc4)c(-c4ccccc4)nc3n2)cc1,.,.,.,.,-27,.
N#C/C(=C(/O)c1ccco1)c1nc2ccccc2s1,.,.,.,.,.,.
O=C(c1cc2cc(F)ccc2[nH]1)N1CCN(Cc2ccc3c(c2)OCO3)CC1,.,.,.,.,.,14
O=C(NCCCn1ccnc1)c1ccc(F)cc1,.,.,.,.,.,.
Cc1n[nH]c(C)c1S(=O)(=O)N1CCN(S(=O)(=O)c2cccc(F)c2)CC1,.,/,.,/,/,.
COc1ccc(NC(=O)C(CC(C)C)NC(=O)C2CCC(C)CC2)c(OC)c1 (centres undefined),.,.,.,.,.,.
CCCC(=O)N1CCCC1(C)C(=O)Nc1ccc(-n2cccc2)cc1 (centres undefined),.,/,.,/,/,/
CC(C)(C(=O)Nc1nccs1)c1ccccc1,.,.,.,.,.,.
SMILES,HTR2A ag,JMJD2C inh,Exocytosis inh,VLA-4 inh,MEX-5 binding,V-ATPase pHluor
Cc1ccccc1C(=O)NC1CC2CCCC(C1)N2CC(C)C (centres undefined),.,/,.,/,/,.
COc1ccc(N2CCN(c3nc4cc(C)ccc4cc3C=O)CC2)cc1,.,.,.,.,.,.
O=C(NCC1CCCO1)c1ccc([N+](=O)[O-])s1 (centres undefined),.,.,.,.,.,.
COCCCn1c(SCCc2ccccc2)nc2cc(OC)c(OC)cc2c1=N,.,.,60,.,.,.
Cc1ccc(N2CC(C(=O)N3CCCCCC3)CC2=O)cc1 (centres undefined),.,.,.,.,.,.
Cc1cccc(C)c1NC(=O)c1sccc1SCc1cccc(C(F)(F)F)c1,.,.,66.5,.,.,.
COc1ccc(Cl)cc1S(=O)(=O)N1CCCc2ccccc21,.,.,.,.,.,.
O=C(c1ccco1)N1CCN(CC(O)COc2ccc3oc4ccccc4c3c2)CC1 (centres undefined),14.5,.,.,.,.,.
CCOC(=O)c1noc2c1CCC2,.,/,.,/,/,/
Oc1ccc(/C=N/N2CCCCC2)c(O)c1O,.,.,.,.,-29,.
CC(=O)c1ccc(S(=O)(=O)N2CCN(C(=O)CCC3CCCC3)CC2)cc1,.,/,.,/,/,.
CCOC(=O)/C(C#N)=C/c1ccc(-c2ccsc2C(=O)OC)o1,.,.,.,.,-55,.
O=C(O)C1CC2CCC1CC2 (centres undefined),.,/,.,/,/,.
CC(=O)OCCCNc1cc(Sc2nc3ccccc3s2)c2nonc2c1[N+](=O)[O-],.,.,69,.,.,.
CCS(=O)(=O)c1ccc(O)c(NC(=O)c2ccc(S(=O)(=O)N3CCCCCC3)cc2)c1,.,.,.,.,/,.
CCN1/C(=C/c2ccc3cc(C)ccc3[n+]2C)Sc2ccc3sccc3c21,.,/,62,/,/,.
CO/N=C(\C(=O)N[C@@H]1C(=O)N2C(C(=O)O)=C(COC(N)=O)CS[C@H]12)c1ccco1,14.6,.,.,.,.,.
Cc1cc(Cl)ccc1NC(=O)c1ccc2c(c1)OCO2,.,.,.,.,.,15
Cn1cc([N+](=O)[O-])c(C(=O)N/N=C/c2ccncc2)n1,.,.,.,.,.,.
O=C(c1ccc(Cl)cc1)C1CCN(CC(=O)N2CCCCC2)CC1,.,.,.,.,.,.
O=C(NC1CCCC1)c1cccc(S(=O)(=O)N2CCOCC2)c1,.,.,.,.,/,.
Cc1ccc(-c2cc(C(=O)N(C)CC(=O)Nc3ccccc3Br)c3ccccc3n2)o1,.,.,.,.,.,.
O=C(N/N=C/c1cccnc1)c1ccc(O)cc1,.,.,.,.,.,.
O=C(c1ccc(Br)s1)N1CCN(Cc2ccc3c(c2)OCO3)CC1,.,.,.,.,.,.
